The values below come from PubChem BioAssay (Tox21).

A number with no mark means an inactive call. Inconclusive results are not listed. Activity calls are given as the source filed them. Unless noted, calls come from the whole dose curve; as a rule, active = well fitted curve in the direction sought with a large enough effect in the repeat runs; inconclusive = weak or mixed curves; inactive = no such curve, though single readings can be large; an effect the other way counts as inactive or inconclusive.

Test [1] in a line: qHTS assay to test for compound auto fluorescence at 535 nm (green) in HEK293 cells (AID 720680).
A short description of test [2]: qHTS assay to test for compound auto fluorescence at 460 nm (blue) in HEK293 cell free culture (AID 720681). In a few lines:
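Test compounds were pinned into cell-free culture medium (DMEM with 10% FBS) and fluorescence was read directly at Ex/Em 405/460 nm. Signals were expressed as fluorescence equivalents of triamterene, with DMSO vehicle as control.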
(qHTS replaces the single test concentration by a dilution series.)

Test [3] is described as follows: qHTS assay to test for compound auto fluorescence at 535 nm (green) in HEK293 cell free culture (AID 720682). In a few lines: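 No cells present: wells hold DMEM supplemented with 10% FBS, into which compound or vehicle is pinned. Green emission is then recorded (485 nm excitation, 535 nm emission) and scaled to fluorescein.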
Test [4] is described as follows: qHTS assay to test for compound auto fluorescence at 590 nm (red) in HEK293 cell free culture (AID 720683). In a few lines:
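Tox21 10K library compounds were pinned into cell-free DMEM with 10% FBS and fluorescence was read at excitation 540 nm. Activity is expressed as Rose Bengal sodium equivalency.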

Test [5] can be described thus: qHTS assay to test for compound auto fluorescence at 590 nm (red) in HepG2 cell free culture (AID 720684). In a few lines:
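Readout: intrinsic compound fluorescence at 590 nm emission after 540 nm excitation, scaled to Rose Bengal sodium. Matrix was cell-free MEM with 10% FBS; DMSO vehicle wells served as control.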

Test [6] is described as follows: qHTS assay to test for compound auto fluorescence at 460 nm (blue) in HepG2 cell free culture (AID 720685). In a few lines: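 Cell-free plates of MEM plus 10% FBS received 23 nL compound or DMSO vehicle; blue-channel (405/460 nm) intensity scored against triamterene as reference fluorophore.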
Test [7] in a line: qHTS assay to test for compound auto fluorescence at 535 nm (green) in HepG2 cell free culture (AID 720686).
Test [8] is described as follows: qHTS assay to test for compound auto fluorescence at 460 nm (blue) in HepG2 cells (AID 720687). In a few lines:
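Cells (2,000/well in MEM with 10% FBS) attached overnight at 37 C, then were exposed to compound or DMSO for 1 hr at 37 C, 5% CO2. Fluorescence read at Ex/Em 405/460 nm, expressed as triamterene-equivalent signal.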

Test [9] concerns the target Glucocorticoid receptor (Homo sapiens) (UniProt P04150). Description: qHTS assay to identify small molecule agonists of the glucocorticoid receptor (GR) signaling pathway (AID 720691; active = well fitted activation curve with a large enough effect in the signal ratio in the repeat runs, not every such curve was filed as active; the % refers to the signal ratio). In a few lines: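 Cells: GR-bla HeLa, endogenous GR with stably integrated GRE-beta-lactamase reporter. Treatment 18 h, 37 C, compounds delivered in DMSO. Detection via LiveBLAzer B/G FRET substrate, 2 h RT, fluorescence intensity.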

Test [10] in a line: qHTS assay to identify small molecule antagonists of the glucocorticoid receptor (GR) signaling pathway - cell viability counter screen (AID 720693). Note: nearly all actives have a fitted effect of over 55% in size.
A short description of test [11]: qHTS assay for identifying genotoxic compounds that show differential cytotoxicity against isogenic chicken DT40 cell lines with known DNA damage response pathways - wild type cell line (AID 743012). Note: nearly all actives have a fitted effect of over 60% in size. Note: potency is the fitted concentration of half-maximal effect. In a few lines: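 Luminescent ATP viability signal (CellTiter-Glo, 30 min RT) recorded after wild type DT40 cells were incubated with compounds for 40 h at 37 C/5% CO2.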

Test [12] is described as follows: qHTS assay for identifying genotoxic compounds that show differential cytotoxicity against isogenic chicken DT40 cell lines with known DNA damage response pathways - Rev3 mutant cell line (AID 743014). Note: nearly all actives have a fitted effect of over 55% in size. Note: potency is the fitted concentration of half-maximal effect.
Test [13] in a line: qHTS assay for identifying genotoxic compounds that show differential cytotoxicity against isogenic chicken DT40 cell lines with known DNA damage response pathways - Rad54/Ku70 mutant cell line (AID 743015). Note: nearly all actives have a fitted effect of over 60% in size. Note: potency is the fitted concentration of half-maximal effect.
Test [14] can be described thus: qHTS assay to identify small molecule antagonists of the androgen receptor (AR) signaling pathway using the MDA cell line - cell viability counter screen (AID 743041; note: nearly all actives have a fitted effect of over 45% in size). In a few lines:
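qHTS viability read-out; MDA-kb2 AR-luc; R1881-stimulated; 16 h exposure at 37C, 0% CO2; CellTiter-Fluor, 30 min; fluorescence intensity.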

Test [15] can be described thus: qHTS assay to identify small molecule antagonists of the thyroid receptor (TR) signaling pathway - cell viability counter screen (AID 743064). Note: nearly all actives have a fitted effect of over 50% in size. Note: potency is the fitted concentration of half-maximal effect. In a few lines:
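Rat GH3 pituitary tumor cells stably expressing two TR response elements driving luciferase were plated, rested 4 h, then dosed with library compounds and T3 (1 nM final). After 23.5 h at 37 °C, CellTiter-Fluor was added for 30 min and fluorescence recorded.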

Test [16] in a line: qHTS assay to identify small molecule antagonists of the androgen receptor (AR) signaling pathway - cell viability counter screen (AID 743033; note: nearly all actives have a fitted effect of over 45% in size).
Test [17] deals with Androgen receptor (Homo sapiens) (UniProt P10275). Description: qHTS assay to identify small molecule agonists of the androgen receptor (AR) signaling pathway using the MDA cell line (AID 743040; note: nearly all actives have a fitted effect of over 20% in size). In a few lines:
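Agonist activity is measured as luciferase luminescence in human MDA-kb2 cells whose MMTV reporter responds to both AR and GR. Compounds in DMSO incubate 16 h at 37C, 0% CO2, and ONE-Glo is read after 30 min.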

Test [18] deals with Glucocorticoid receptor (Homo sapiens) (UniProt P04150). Description: qHTS assay to identify small molecule antagonists of the glucocorticoid receptor (GR) signaling pathway (AID 720692; active = well fitted inhibition curve with a large enough effect in the signal ratio in the repeat runs, not every such curve was filed as active; the % refers to the signal ratio). In a few lines: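 Quantitative HTS in antagonist format: HeLa cells expressing endogenous GR and a stably integrated GRE-bla reporter, stimulated with 5 nM dexamethasone (final) alongside test compounds for 18 h.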
Chain of Glucocorticoid receptor (Homo sapiens) (P04150 whole entry, looked up): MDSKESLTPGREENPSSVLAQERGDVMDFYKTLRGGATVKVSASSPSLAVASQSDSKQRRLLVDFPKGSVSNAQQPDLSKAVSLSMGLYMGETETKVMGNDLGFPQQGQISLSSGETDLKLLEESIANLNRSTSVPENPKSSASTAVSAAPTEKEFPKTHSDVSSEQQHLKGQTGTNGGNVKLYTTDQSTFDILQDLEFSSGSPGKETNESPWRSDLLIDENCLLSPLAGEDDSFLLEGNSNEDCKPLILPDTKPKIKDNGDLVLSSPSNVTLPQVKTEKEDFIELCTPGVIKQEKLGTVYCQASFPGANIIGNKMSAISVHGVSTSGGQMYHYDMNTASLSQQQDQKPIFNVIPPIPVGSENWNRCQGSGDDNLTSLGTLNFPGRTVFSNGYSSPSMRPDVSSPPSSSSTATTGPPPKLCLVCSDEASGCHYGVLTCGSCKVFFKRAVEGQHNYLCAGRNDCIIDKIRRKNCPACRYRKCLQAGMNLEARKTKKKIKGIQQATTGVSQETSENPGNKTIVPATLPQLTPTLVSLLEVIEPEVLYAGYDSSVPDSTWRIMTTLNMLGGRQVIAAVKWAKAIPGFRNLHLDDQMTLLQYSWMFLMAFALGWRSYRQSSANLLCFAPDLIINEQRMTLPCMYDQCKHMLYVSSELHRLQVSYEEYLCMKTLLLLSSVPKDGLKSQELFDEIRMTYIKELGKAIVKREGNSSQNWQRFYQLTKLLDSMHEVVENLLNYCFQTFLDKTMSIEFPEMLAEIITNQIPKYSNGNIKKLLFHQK

Chain of Androgen receptor (Homo sapiens) (P10275 whole entry, looked up): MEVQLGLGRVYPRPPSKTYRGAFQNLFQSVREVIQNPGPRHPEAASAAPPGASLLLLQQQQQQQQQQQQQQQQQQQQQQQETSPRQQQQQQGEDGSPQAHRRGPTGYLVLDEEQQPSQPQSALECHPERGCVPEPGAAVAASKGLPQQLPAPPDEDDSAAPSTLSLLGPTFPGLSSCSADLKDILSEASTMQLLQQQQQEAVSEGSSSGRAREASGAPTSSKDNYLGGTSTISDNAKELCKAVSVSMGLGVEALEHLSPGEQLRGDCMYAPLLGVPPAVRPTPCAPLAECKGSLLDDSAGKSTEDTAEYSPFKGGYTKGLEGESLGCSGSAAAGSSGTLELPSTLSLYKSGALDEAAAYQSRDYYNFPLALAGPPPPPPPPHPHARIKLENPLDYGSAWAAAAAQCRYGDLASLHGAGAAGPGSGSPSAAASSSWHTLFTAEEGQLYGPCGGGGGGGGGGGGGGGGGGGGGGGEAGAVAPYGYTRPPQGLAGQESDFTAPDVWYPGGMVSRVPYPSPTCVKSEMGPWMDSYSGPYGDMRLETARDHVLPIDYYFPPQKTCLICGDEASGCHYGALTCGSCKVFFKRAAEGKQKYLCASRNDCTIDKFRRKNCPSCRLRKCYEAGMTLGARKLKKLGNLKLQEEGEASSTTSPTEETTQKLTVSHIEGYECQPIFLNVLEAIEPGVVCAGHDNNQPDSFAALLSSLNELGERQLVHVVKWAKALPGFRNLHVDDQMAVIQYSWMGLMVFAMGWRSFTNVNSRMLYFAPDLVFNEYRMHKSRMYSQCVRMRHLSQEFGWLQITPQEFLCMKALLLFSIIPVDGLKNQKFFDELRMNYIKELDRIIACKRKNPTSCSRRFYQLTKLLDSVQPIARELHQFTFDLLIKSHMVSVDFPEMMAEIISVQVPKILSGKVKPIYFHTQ

Consider `Fc1ccc(C2(Cn3cncn3)OC2c2ccccc2Cl)cc1` (centres undefined), for which the compound was called inactive in test [1], in [2], in test [3], in [4], in test [5] and in test [6]. Further, the outcome in test [7], in test [8] and in test [9] was inactive. Moreover, the Potency entry in test [10], in test [14] and in [15] was “inactive” throughout. For the same compound, the Potency in test [11] was 15.4 µM (active); in [12], 34.4 µM (active); in test [13] it was 27.3 µM (active).

Consider `Nc1c(Br)cc([N+](=O)[O-])cc1[N+](=O)[O-]`, for which the result in [1], in test [2], in test [3], in [4], in [5] and in test [6] was inactive. The outcome in [7] and in [8] was inactive. Further, the Potency entry in test [10], in test [11], in [16] and in test [17] was “inactive” in each case. Also, the Potency in test [15] was 55.1 µM (active).

In the case of `OC(c1ccc(F)cc1)(c1cncnc1)c1ccccc1Cl` (centres undefined), the outcome in test [1], in test [2], in test [3], in [4], in [5] and in test [6] was inactive. In addition, the result in [7], in [8] and in test [9] was inactive. For the same compound, the Potency entry in test [10], in test [16], in test [14] and in [15] was “inactive” throughout. The Potency is 30.6 µM (active) in test [12] and 61.1 µM (active) in [13].

For the compound `Oc1c(Cl)cccc1Cl`, the call in test [1], in test [2], in test [3], in test [4], in [5] and in [6] was inactive. The outcome in test [7] and in test [8] was inactive. The Potency result in [10], in test [11], in test [12], in test [13], in test [16] and in [14] was “inactive” in each case.

`CCN(CC)CCOC(=O)C(C)(c1ccccc1)c1ccccc1`: the result in test [1], in test [2], in [3], in [4], in test [5] and in [6] was inactive. For the same compound, the compound was called inactive in test [7] and in test [8]. Moreover, the Potency entry in [10], in test [16] and in [14] was “inactive” each time. The Potency in test [11] was 8.41 µM (active); in test [12] it was 11.9 µM (active); in test [13] it was 23.7 µM (active); in test [15] it was 26.6 µM (active).

Turning to `CCCSP(=O)(OCC)Oc1ccc(Br)cc1Cl` (centres undefined), the compound was called inactive in test [1], in [2], in test [3], in test [4], in [5] and in test [6]. Moreover, the compound was called inactive in [7] and in test [8]. For the same compound, the Potency result in [10], in test [16] and in test [14] was “inactive” in each case. Moreover, the Potency was 33.3 µM (active) in [12] and 29.7 µM (active) in test [13].

On to `[Cl][Sn]([Cl])([Cl])[Cl]`, for which the outcome in test [1], in test [2], in test [3], in [4], in test [5] and in [6] was inactive. Also, the compound was classed as inactive in test [7] and in test [9]. The Potency result in [18], in test [11], in test [12], in test [13], in test [16] and in test [14] was “inactive” throughout.
